Structures are written as SMILES. Records with an inconclusive call do not appear. The source made the active and inactive calls. The call rests on the fitted dose curve; in most records, active means well fitted cell-killing curve with a large enough effect; inconclusive means small, poorly fitted or top-dose-only effect, or effect the other way; inactive means no such curve, though single readings can be large or run the other way.
Potency means the concentration at half of the fitted maximal effect.

This assay can be described thus: Quantitative High-Throughput drug screen in 47 multiple myeloma cell lines against the NCATS MIPE library collection: KMS28BM_JCRB cell viability assay (AID 1919874). Further: nearly all actives have a fitted effect of over 35% in size. The following applies: CellTiter-Glo ATP, 48 h; series mostly up to 45.8 µM. The procedure, abridged:
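qHTS format: cells plated (500/well), pin-dosed with MIPE 4.0 compounds, kept 48 h at 37 °C. Readout was CellTiter-Glo luminescence, median RLU.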
For orientation: In ATP-based viability assays light output follows the ATP content of the culture.
Regarding `Cc1c(NC(=O)c2ccc(C(C)(C)C)cc2)cccc1-c1cn(C)c(=O)c(Nc2ccc(C(=O)N3CCOCC3)cc2)n1`, the Potency was 18.7 µM (active).
Under `Cc1ccn(-c2ccc(-c3ncco3)cc2)c(=O)c1-c1ccc2nc(N)ncc2c1` stands “inactive”; under `CCCCCNC(=O)N1CCC(CN(Cc2ccc(Cl)cc2)Cc2ccc([N+](=O)[O-])s2)C1` (configuration not stated), 18.7 µM (active).
Next, `O=C(Nc1ccccc1Br)N[C@@H]1CCN(c2ccc(C(F)(F)F)cn2)C1`: 20.9 µM (active); `CCOc1ccc(Nc2nc(-c3c(C)nc4ccccn34)cs2)cc1`: “inactive”; `CS(=O)(=O)N(Cc1ccco1)CC(O)Cn1c2ccccc2c2ccccc21` (configuration not stated): 26.4 µM (active).
Under `COc1ccc2c(Oc3ccc(NC(=O)c4c(C)n(CC(C)(C)O)n(-c5ccccc5)c4=O)nc3)ccnc2c1` stands “inactive”; under `O=C(OCC#CCSc1nnc(-c2cccc3ccccc23)o1)c1cc2ccccc2s1`, 3.32 µM (active).
Consider `C[C@]12CC[C@@H]3c4ccc(O)cc4CC[C@H]3[C@H]1C[C@@H](O)[C@H]2O`, for which the Potency result was “inactive”.
Under `O=C1NC(=O)C(=Cc2ccc3nccnc3c2)S1` stands 7.24 µM (active); under `NC(=O)[C@@H](CCC(F)(F)F)N(Cc1ccc(-c2ncon2)cc1F)S(=O)(=O)c1ccc(Cl)cc1`, 20.9 µM (active); under `Nc1ncnc2c1nc(Cl)n2[C@@H]1O[C@H](CO)[C@@H](O)[C@@H]1O`, 13.2 µM (active).
Under `CCn1c(C(=O)N(C2CC2)C2CC2)cc2c3c(ncn3C)c(Nc3cc(C)n(C)n3)nc21` stands “inactive”; under `O=C(NCc1ccncc1)C12C[C@H]3C[C@@H](C1)CC(c1ccc(Cl)cc1)(C3)C2`, 18.7 µM (active).
Under `COc1ccc(-c2nc(N3CCOCC3)c3sc(CN(C)c4ncc(C(=O)NO)cn4)cc3n2)cn1` stands “inactive”; under `CC(C)C(=O)Nc1ncc(-c2cc(C(F)F)nn2-c2c(Cl)cccc2Cl)s1`, 11.8 µM (active); under `CCN(CC)CCOc1ccc(C(=C(Cl)c2ccccc2)c2ccccc2)cc1`, 10.5 µM (active).
